Laboratory results reported in PubChem BioAssay (NCATS).
“And” between values parts separate entries of the source, which are not always exact repeats. Equal entries are not always repeated. Inconclusive results are not listed. The source made the active and inactive calls. Unless noted, the call rests on the fitted dose curve.

Columns and labels:
[1] = molecular target: Estrogen receptor (Homo sapiens) (UniProt P03372); assay: qHTS assay for small molecule antagonists of estrogen receptor alpha signaling (AID 588513; active means well fitted curve in the direction sought with a large enough effect in the signal ratio, with a control signal flat, not every such curve was filed as active; the % refers to the signal ratio; further: on the % scale 0 is the no-effect control and ±100 the full control effect)
Method in brief: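 ER-alpha-UAS-bla GripTite HEK 293 cells in medium with 2% charcoal/dextran-treated FBS were preincubated 4 h at 37 C, dosed with compound (1:2 titration), stimulated with 0.5nM 17-beta-estradiol for 18 h, then read by CCF4 beta-lactamase fluorescence.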

[2] = qHTS assay for small molecule antagonists of peroxisome proliferator-activated receptor delta signaling (AID 588535; active means well fitted inhibition curve with a large enough effect in the signal ratio, with a control signal flat, not every such curve was filed as active; the % refers to the signal ratio;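 on max response: cells co-treated with a PPAR-delta agonist as stimulator during compound exposure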); conditions: HEK293T PPARd-UAS-bla, beta-lactamase FRET ratio, 18 h; 460 nm channel
Method in brief: (§1)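 Inhibition of PPAR-delta response element-driven beta-lactamase expression is measured in HEK293T cells exposed to a compound titration series for 18 hrs at 37 C. Half-maximal inhibition comes from Hill equation fitting.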

[3] = molecular target: Thyroid hormone receptor beta (Homo sapiens) (UniProt P10828); assay: qHTS assay for small molecule antagonists of thyroid hormone receptor beta signaling (AID 588547; active means well fitted inhibition curve with a large enough effect in the signal ratio, with a control signal flat, not every such curve was filed as active; the % refers to the signal ratio;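 further: cells stimulated with 0.4 nM T3 agonist during compound exposure; series mostly up to about 77 µM; on the % scale 0 is the no-effect control and ±100 the full control effect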); conditions: TR-UAS-bla HEK293, beta-lactamase ratio, antagonist mode, 18 h
Method in brief: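 TR-UAS-bla GripTite HEK293 cells in 2% charcoal/dextran FBS medium were preincubated 4 h at 37 C, given compound (0.59 nM to 92 uM) plus 0.4 nM T3 (final) for 18 h, then CCF4 for 2 h at RT; Hill fit gave IC50.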

[4] = molecular target: Androgen receptor (Homo sapiens) (UniProt P10275); assay: qHTS assay for small molecule agonists of androgen receptor signaling (AID 588515; active means well fitted curve in the direction sought with a large enough effect in the signal ratio, with a control signal flat; the % refers to the signal ratio; further: on the % scale 0 is the no-effect control and ±100 the full control effect); conditions: AR-UAS-bla HEK293, beta-lactamase ratio, agonist 16 h; activation: stronger effect = higher value
Method in brief: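 Stimulation of an AR-responsive β-lactamase reporter in GripTite HEK293 cells was measured after 16 h compound exposure at 37 °C, via CCF4 fluorescence after 2 h RT. EC50 from Hill fits, normalized to R1881 at 30 nM.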

[5] = molecular target: Bile acid receptor (Homo sapiens) (UniProt Q96RI1); assay: qHTS assay for small molecule antagonists of farnesoid X receptor signaling (AID 588526); further: on the % scale 0 is the no-effect control and ±100 the full control effect
Method in brief: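 Concentration-response titrations were fitted to the Hill equation for half-maximal inhibition and maximal response, with data normalised to 50 uM chenodeoxycholic acid and DMSO control wells. Cells: FXR-UAS-bla HEK293T, dialyzed FBS.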

[6] = molecular target: Peroxisome proliferator-activated receptor gamma (Homo sapiens) (UniProt P37231); assay: qHTS assay for small molecule antagonists of peroxisome proliferator-activated receptor gamma signaling (AID 588537; active means well fitted inhibition curve with a large enough effect in the signal ratio, with a control signal flat, not every such curve was filed as active; the % refers to the signal ratio;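 further: reporter cells co-stimulated with 50 nM rosiglitazone agonist during compound treatment; % of control where 0% means no effect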)
Method in brief: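 Compounds are tested as concentration series for inhibition of rosiglitazone-driven (50 nM) reporter expression in GeneBLAzer PPAR-gamma-UAS-bla HEK293 cells. After 16 h at 37 C, CCF4 substrate is added for 2 h at room temperature and blue/green fluorescence is measured.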

[7] = qHTS assay for small molecule agonists of the antioxidant response element (ARE) signaling pathway (AID 651741; active means well fitted activation curve with a large enough effect in the signal ratio; the % refers to the signal ratio; further: potency means the concentration at half of the fitted maximal effect; on activation: % of control where 0% means no effect)
Method in brief: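 Reporter: beta-lactamase under ARE, stably in HepG2. Exposure: 16 h, 37 C, compounds delivered in DMSO by pin tool after 5 h cell preincubation. Readout: FRET substrate fluorescence after 2 h at RT.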

[8] = qHTS assay for small molecule activators of the p53 signaling pathway (AID 651743; active means well fitted activation curve with a large enough effect in the signal ratio, not every such curve was filed as active; the % refers to the signal ratio; further: series mostly up to about 92 µM; % of control where 0% means no effect); conditions: HCT-116 p53RE-bla, beta-lactamase FRET ratio, 16 h; activation: stronger effect = higher value
Method in brief: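 Agonist-mode quantitative HTS in HCT-116 cells carrying a p53-response-element beta-lactamase reporter; 16 h compound treatment at 37 C, then FRET substrate loading for 2 h at room temperature and fluorescence read.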

[9] = molecular target: Peroxisome proliferator-activated receptor delta (Homo sapiens) (UniProt Q03181); assay: qHTS assay for small molecule antagonists of peroxisome proliferator-activated receptor delta signaling (AID 588535);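 on max response: cells co-treated with a PPAR-delta agonist as stimulator during compound exposure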
Method in brief: as §1

[10] = molecular target: Androgen receptor (Homo sapiens) (UniProt P10275); assay: qHTS assay for small molecule antagonists of androgen receptor signaling (AID 588516; active means well fitted curve in the direction sought with a large enough effect in the signal ratio, with a control signal flat, not every such curve was filed as active; the % refers to the signal ratio; further: on the % scale 0 is the no-effect control and ±100 the full control effect)
Method in brief: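 AR-UAS-bla-GripTite HEK 293 cells (2000/well, 5 h at 37 C) received compound titrations, then R1881 at 10 nM final; after 16 h at 37 C, CCF4 dye 2 h RT, beta-lactamase fluorescence read; IC50 from Hill fits.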

Sequence of Thyroid hormone receptor beta (Homo sapiens) (P10828 whole entry, looked up): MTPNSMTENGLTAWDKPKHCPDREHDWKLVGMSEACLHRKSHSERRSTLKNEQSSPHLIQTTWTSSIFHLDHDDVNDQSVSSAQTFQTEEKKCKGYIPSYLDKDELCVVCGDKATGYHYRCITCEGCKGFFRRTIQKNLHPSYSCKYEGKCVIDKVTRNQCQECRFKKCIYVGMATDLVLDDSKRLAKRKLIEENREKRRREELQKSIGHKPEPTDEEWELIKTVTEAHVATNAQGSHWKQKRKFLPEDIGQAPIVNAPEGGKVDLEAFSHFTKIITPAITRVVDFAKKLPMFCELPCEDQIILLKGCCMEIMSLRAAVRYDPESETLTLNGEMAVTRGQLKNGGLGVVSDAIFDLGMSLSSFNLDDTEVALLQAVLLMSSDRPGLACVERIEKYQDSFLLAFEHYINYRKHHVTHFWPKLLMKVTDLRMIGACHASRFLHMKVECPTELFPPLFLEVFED
Sequence of Bile acid receptor (Homo sapiens) (Q96RI1 whole entry, looked up): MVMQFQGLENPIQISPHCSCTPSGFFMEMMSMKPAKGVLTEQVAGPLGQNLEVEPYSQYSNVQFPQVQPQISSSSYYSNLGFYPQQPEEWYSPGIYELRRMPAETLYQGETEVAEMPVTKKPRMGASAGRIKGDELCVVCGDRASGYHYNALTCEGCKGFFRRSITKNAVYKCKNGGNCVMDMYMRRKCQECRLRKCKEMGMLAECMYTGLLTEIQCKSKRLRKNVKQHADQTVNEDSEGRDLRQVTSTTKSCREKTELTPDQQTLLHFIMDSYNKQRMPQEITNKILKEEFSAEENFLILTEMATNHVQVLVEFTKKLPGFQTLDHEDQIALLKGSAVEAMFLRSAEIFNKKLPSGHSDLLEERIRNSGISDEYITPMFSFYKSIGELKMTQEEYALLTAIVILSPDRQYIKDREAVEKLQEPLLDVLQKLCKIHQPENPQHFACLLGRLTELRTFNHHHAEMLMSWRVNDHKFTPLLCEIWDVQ
Sequence of Peroxisome proliferator-activated receptor delta (Homo sapiens) (Q03181 whole entry, looked up): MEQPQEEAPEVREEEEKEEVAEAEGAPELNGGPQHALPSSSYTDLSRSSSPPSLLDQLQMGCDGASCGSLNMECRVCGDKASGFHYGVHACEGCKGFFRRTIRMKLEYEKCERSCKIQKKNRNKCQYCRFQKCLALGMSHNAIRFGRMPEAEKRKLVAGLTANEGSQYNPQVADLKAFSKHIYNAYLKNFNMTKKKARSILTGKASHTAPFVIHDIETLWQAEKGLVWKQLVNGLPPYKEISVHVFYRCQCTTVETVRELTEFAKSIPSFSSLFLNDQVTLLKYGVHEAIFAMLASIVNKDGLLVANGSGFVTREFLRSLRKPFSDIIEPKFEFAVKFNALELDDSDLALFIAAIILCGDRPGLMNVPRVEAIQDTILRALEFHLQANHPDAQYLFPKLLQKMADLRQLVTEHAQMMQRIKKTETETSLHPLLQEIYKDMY
Sequence of Androgen receptor (Homo sapiens) (P10275 whole entry, looked up): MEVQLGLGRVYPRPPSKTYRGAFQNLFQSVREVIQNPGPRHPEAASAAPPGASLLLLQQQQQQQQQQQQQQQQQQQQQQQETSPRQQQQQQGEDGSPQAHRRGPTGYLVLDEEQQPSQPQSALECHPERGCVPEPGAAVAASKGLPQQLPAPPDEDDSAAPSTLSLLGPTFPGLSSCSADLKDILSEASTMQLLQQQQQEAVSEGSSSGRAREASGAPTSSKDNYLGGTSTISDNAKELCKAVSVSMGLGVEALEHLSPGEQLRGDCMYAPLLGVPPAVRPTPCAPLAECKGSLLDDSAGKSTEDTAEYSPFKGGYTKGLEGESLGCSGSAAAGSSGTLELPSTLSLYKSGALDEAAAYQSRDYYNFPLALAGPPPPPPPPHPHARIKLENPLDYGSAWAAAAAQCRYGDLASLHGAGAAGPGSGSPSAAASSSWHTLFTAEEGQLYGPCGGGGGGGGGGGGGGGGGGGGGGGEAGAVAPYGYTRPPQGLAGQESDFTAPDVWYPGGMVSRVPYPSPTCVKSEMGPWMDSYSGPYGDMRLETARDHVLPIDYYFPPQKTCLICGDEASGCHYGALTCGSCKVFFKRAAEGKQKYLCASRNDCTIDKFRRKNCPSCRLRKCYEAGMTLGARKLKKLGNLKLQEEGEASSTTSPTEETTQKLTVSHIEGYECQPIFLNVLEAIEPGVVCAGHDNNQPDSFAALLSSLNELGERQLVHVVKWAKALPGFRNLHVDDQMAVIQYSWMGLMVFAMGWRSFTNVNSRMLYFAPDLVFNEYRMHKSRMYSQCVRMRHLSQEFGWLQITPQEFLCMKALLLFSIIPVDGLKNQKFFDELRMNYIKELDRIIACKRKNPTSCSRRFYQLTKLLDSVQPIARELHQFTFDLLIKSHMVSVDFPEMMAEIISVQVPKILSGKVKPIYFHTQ
Sequence of Peroxisome proliferator-activated receptor gamma (Homo sapiens) (P37231 whole entry, looked up): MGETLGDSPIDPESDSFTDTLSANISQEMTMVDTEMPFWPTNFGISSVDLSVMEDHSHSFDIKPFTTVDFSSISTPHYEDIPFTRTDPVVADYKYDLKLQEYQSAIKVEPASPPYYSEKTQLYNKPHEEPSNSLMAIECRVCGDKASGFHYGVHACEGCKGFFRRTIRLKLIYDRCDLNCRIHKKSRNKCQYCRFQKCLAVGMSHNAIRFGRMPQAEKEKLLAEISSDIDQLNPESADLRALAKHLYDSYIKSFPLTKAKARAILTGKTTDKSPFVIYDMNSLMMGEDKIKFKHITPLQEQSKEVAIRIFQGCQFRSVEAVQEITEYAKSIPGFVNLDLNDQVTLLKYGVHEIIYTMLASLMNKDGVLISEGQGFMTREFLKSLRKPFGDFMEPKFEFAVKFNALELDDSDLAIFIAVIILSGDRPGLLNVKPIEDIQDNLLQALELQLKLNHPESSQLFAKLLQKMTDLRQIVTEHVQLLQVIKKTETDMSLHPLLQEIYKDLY
Sequence of Estrogen receptor (Homo sapiens) (P03372 whole entry, looked up): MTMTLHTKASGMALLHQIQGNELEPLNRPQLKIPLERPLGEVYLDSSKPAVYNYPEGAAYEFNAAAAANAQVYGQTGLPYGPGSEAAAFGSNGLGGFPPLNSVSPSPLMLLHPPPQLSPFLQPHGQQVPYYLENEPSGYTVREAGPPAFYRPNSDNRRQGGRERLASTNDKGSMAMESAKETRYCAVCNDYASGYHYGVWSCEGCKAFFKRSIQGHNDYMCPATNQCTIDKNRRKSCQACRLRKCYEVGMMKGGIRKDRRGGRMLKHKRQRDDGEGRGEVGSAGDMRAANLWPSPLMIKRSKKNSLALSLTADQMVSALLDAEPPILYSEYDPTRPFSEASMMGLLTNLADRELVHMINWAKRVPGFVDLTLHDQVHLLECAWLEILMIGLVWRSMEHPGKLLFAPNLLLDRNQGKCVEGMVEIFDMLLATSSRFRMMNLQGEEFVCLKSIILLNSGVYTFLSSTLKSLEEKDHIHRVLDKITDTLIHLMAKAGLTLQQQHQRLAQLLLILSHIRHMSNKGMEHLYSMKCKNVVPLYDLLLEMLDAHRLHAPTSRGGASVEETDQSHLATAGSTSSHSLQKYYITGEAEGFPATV

## O=C(O)C(c1ccc(Cl)cc1)c1ccc(Cl)cc1
[1]
  Potency: inactive
[2]
  max response: -10.8%
[3]
  activity change % (negative = inhibition): -8.17% (inactive)

## CN=C(N)NCC1CCOC1 (stereo unspecified)
[4]
  activation: 2.67% (inactive)
[5]
  Potency: inactive
[2]
  max response: 42%
[6]
  Potency: inactive
[3]
  activity change % (negative = inhibition): -7.34% (inactive)
[7]
  Potency: 21.7 µM (active)
[8]
  activation: 20.9% (inactive) and -3.95% (inactive)

## C=CCOC(=O)CC(C)C
[5]
  Potency: inactive
[2]
  max response: 13%
[9]
  Potency: inactive
[7]
  Potency: inactive

## CCC/C(=N\OCC)C1=C(O)CC(O)(CC(C)S(=O)(=O)CC)CC1=O (stereo unspecified)
[4]
  activation: -4% (inactive)
[10]
  outcome: inactive
[5]
  Potency: inactive
[2]
  max response: 9.67%
[6]
  Potency: inactive
[7]
  Potency: 54.5 µM (active)
[8]
  activation: -2.69% (inactive)

## CS/C(=N\O)C(=O)N(C)C
[4]
  activation: 11.7% (inactive)
[10]
  outcome: inactive
[2]
  max response: 31.5%
[9]
  Potency: inactive
[6]
  Potency: inactive
[3]
  activity change % (negative = inhibition): -12.9% (inactive)
[7]
  Potency: inactive
[8]
  activation: -0.3% (inactive)

## CN(C)c1nc(=O)n(C2CCC(O)CC2)c(=O)n1C (stereo unspecified)
[4]
  activation: 6.02% (inactive)
[10]
  outcome: inactive
[2]
  max response: 20.4%
[9]
  Potency: inactive
[6]
  Potency: inactive
[3]
  activity change % (negative = inhibition): 11.1% (inactive)
[7]
  Potency: inactive

## O=S(c1ccc(Cl)cc1)c1cc(Cl)c(Cl)cc1Cl (stereo unspecified)
[4]
  activation: -11.5% (inactive)
[5]
  Potency: inactive
[2]
  max response: 14.8%
[3]
  activity change % (negative = inhibition): -2.9% (inactive)
[7]
  Potency: 54.5 µM (active)
[8]
  activation: 3.87% (inactive)

## CCCCCCCCCCCCCCC(=O)OC
[10]
  outcome: inactive
[2]
  max response: -7.18%
[9]
  Potency: inactive
[6]
  Potency: inactive
[7]
  Potency: inactive

## CC(C)=CCC[C@@H](C)[C@H]1CC[C@@]2(C)C3=C(CC[C@]12C)[C@@]1(C)CC[C@H](O)C(C)(C)[C@@H]1CC3
[4]
  activation: 6.85% (inactive)
[2]
  max response: 37.7%
[9]
  Potency: inactive
[3]
  activity change % (negative = inhibition): -4.34% (inactive)
[7]
  Potency: inactive
[8]
  activation: 2.67% (inactive)

## CC1COCc2cc3c(cc21)C(C)(C)C(C)C3(C)C (stereo unspecified)
[4]
  activation: 12.8% (inactive)
[10]
  outcome: inactive
[2]
  max response: -16.1%
[9]
  Potency: inactive
[3]
  activity change % (negative = inhibition): 0.269% (inactive)
[7]
  Potency: inactive

## CCOC(=O)C1=NN(c2ccc(Cl)cc2Cl)C(C)(C(=O)OCC)C1 (stereo unspecified)
[4]
  activation: -14.3% (inactive)
[10]
  outcome: inactive
[7]
  Potency: inactive
[8]
  activation: -4.17% (inactive)

## COc1nc(C)nc(NC(=O)NS(=O)(=O)c2ccccc2OCCCl)n1
[5]
  Potency: inactive
[2]
  max response: -8.8%
[9]
  Potency: inactive
[3]
  activity change % (negative = inhibition): 1.88% (inactive)
[8]
  activation: -4.39% (inactive)

## CCCCCCCCCC[N+](C)(C)Cc1ccccc1
[4]
  activation: -12.2% (inactive)
[6]
  Potency: inactive
[8]
  activation: 6.02% (inactive)
